High-throughput results (PubChem BioAssay)
Compounds with a hit are over-represented: about 3.3% of the library has one in this group of screens.
Sm TGR inh – qHTS Assay for the Inhibitors of Schistosoma Mansoni Peroxiredoxins; Schistosoma mansoni thioredoxin glutathione reductase (TGR), Q962Y6; purified TGR, DTNB reduction, TNB absorbance 405 nm; Potency, µM (titrated, usually from 114 µM), actives largely listed as inhibitors; 360,000 tested, 3% active; note: nearly all actives have a fitted effect of over 60% in size
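First, TGR (20 nM dispensed) and NADPH were mixed with compound. Second, a 15 min room-temperature incubation followed. Third, further NADPH and then DTNB were added to start the reaction. Finally, TNB absorbance was monitored kinetically.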
AmpC no deterg – qHTS Inhibitors of AmpC Beta-Lactamase (assay without detergent); P00811; AmpC nitrocefin hydrolysis, absorbance 480 nm, 0.0001% Triton; Potency, µM (doses to about 57.1 µM), most hits filed as inhibitors; 330,000 tested, 0.52% active; note: nearly all actives have a fitted effect of over 20% in size
Target sequence (P00811 whole entry, looked up): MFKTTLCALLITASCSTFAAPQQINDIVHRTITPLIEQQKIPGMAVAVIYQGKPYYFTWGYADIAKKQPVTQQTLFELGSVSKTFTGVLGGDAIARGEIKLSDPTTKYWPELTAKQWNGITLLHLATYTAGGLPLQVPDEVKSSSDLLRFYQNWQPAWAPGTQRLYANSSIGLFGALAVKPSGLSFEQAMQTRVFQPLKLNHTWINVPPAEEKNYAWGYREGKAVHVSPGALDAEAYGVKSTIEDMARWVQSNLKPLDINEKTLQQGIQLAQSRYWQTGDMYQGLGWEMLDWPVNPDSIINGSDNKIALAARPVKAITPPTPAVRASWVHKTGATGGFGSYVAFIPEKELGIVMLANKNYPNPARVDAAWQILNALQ
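20 mM phosphate pH 7.0 + 0.01% (detergent screen) or 0.0001% Triton X-100; 5.3 nM AmpC reagent; cpd preinc 15 min RT; nitrocefin (800 uM stock) to start; A480 q20 s × 4 min; Activity was normalised to no-enzyme and no-compound control wells.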
AmpC inh detg – qHTS Inhibitors of AmpC Beta-Lactamase (assay with detergent); AmpC hydrolysis of nitrocefin, absorbance 480 nm, 0.01% Triton; 370,000 tested, 0.041% active; Potency, µM (doses to about 114 µM), actives largely listed as inhibitors; AID 485294, 2010; P00811; note: nearly all actives have a fitted effect of over 25% in size
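AmpC (5.3 nM in the dispensed reagent) in 20 mM phosphate pH 7.0 with 0.01% (detergent screen) or 0.0001% Triton X-100 was preincubated with compounds for 15 min at room temperature. Nitrocefin was then added from an 800 uM solution, and hydrolysis was followed at 480 nm.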
Each line names hits and unclear results; the compound was inactive in the other large screens. Calls come from the whole dose curve; as a rule, active = well fitted curve in the direction sought with a large enough effect; inconclusive = small, poorly fitted or top-dose-only effect, or another doubt; inactive = no such curve, though single readings can be large; an effect the other way counts as inactive or inconclusive.

COc1ccccc1NC(=O)c1nn(-c2ccc(Cl)cc2)ccc1=O	none
Cc1cc(C)n(C2CC(=O)N(c3cccc(Cl)c3)C2=O)n1 (configuration not stated)	Sm TGR inh 25µM
CCOc1ccccc1C1C(C#N)=C(N)Oc2cc(C)n(C)c(=O)c21 (configuration not stated)	Sm TGR inh 40µM
CCCOc1ccc(N2C(=O)CC(N3CCC(c4nc5ccccc5o4)CC3)C2=O)cc1 (configuration not stated)	none
COc1ccc(S(=O)(=O)N2CCC(C(=O)N[C@H](C(=O)NC3CCCC3)C(C)C)CC2)cc1	Sm TGR inh 89µM
CCOc1ccc(-c2c(C)nn3c(C)c(C(=O)NCCc4ccccc4)cnc23)cc1OCC	none (no result: AmpC no deterg)
Cc1ccc(SC[C@H](Cc2ccccc2)N2CCN(CC(C)C)CCC2=O)cc1	Sm TGR inh 25.1µM
COc1cc(OC)c(OC)cc1CNc1nnnn1C	none
O=C(CCS(=O)(=O)c1cccc2nonc12)N1CCCc2ccccc21	Sm TGR inh 35.5µM
CN1CCN(CCCNC(=O)c2cnn(-c3ccc(F)cc3)c2-n2cccc2)CC1	none (no result: AmpC no deterg)
CNC(=O)c1cc2ccccc2o1	none
COc1cccc(C2C(C#N)=C(N)Oc3cc(C)n(Cc4ccccn4)c(=O)c32)c1OC (configuration not stated)	AmpC inh detg inconclusive
Fc1ccc(N/N=C2/CCSc3sccc32)c(F)c1	Sm TGR inh 25µM
Cc1ccc(CNC(=O)CN(c2ccc(Cl)cc2Cl)S(=O)(=O)c2ccccc2)cc1	none (no result: AmpC no deterg)
Cc1cc(N2CCOCC2)ccc1/C=C1\C(=O)NC(=O)N(c2ccccc2)C1=O	Sm TGR inh inconclusive
CCn1c(SCC(=O)NCc2ccc(F)cc2)nc2c(c1=O)SC(C)C2 (configuration not stated)	none
N#C/C(=C/c1ccc2c(c1)OCO2)C(=O)NCCc1c[nH]c2ccccc12	AmpC no deterg 0.28µM
CC(CC(=O)OCC(=O)NC1CCS(=O)(=O)C1)c1ccccc1 (configuration not stated)	none (no result: Sm TGR inh, AmpC inh detg)
CC(=O)N1CCCc2cc(S(=O)(=O)N(C)CC(=O)Nc3ccc(F)c(Cl)c3)ccc21	none (no result: AmpC no deterg)
O=C1CN(C(=O)COc2ccc(Cl)cc2Cl)C(c2ccc(F)cc2)c2cc(F)ccc2N1 (configuration not stated)	none (no result: AmpC no deterg)
COc1ccc(OC)c(CNC(=O)CN2CC(C)Sc3ccccc32)c1 (configuration not stated)	none (no result: AmpC no deterg)
CCc1cc(C(=O)NC2CCCN(Cc3ccccc3F)C2)n(C)n1 (configuration not stated)	none
Cc1ccc(N2CC(C(=O)NCc3ccc(C)n3C)CC2=O)cc1 (configuration not stated)	Sm TGR inh 40µM
CN(C)/C=N/S(=O)(=O)c1ccc(Cl)c(Cl)c1	none
Cc1ccccc1NC(=O)CNC(=O)Cc1cccc2ccccc12	none
COc1ccc(-c2nc(CS(=O)CC(=O)NC3CCCCC3C)c(C)o2)cc1OC (configuration not stated)	Sm TGR inh 28µM
CCn1nnc2cc(C(=O)Nc3cccc(S(=O)(=O)N(C)C)c3)ccc21	none
S=C(Sc1ccc(Cl)cc1)Sc1ccc(Cl)cc1	Sm TGR inh 2µM
Cn1nc(C(=O)Nc2cc(F)ccc2F)c2c1-c1ccccc1SC2	none (no result: AmpC no deterg)
CC(C)OC(=O)/C(=C/c1ccco1)c1ccccc1	Sm TGR inh 10µM
COC(=O)C1CCN(C(=O)COC(=O)CC(NC(N)=O)c2ccc(Cl)cc2)CC1 (configuration not stated)	none
CCCc1nc(SCc2ccc(Cl)cc2Cl)n[nH]1	AmpC inh detg inconclusive
Cc1cc(C(=O)CN2C(=O)C(=O)N(C3CCCC3)C2=O)c(C)n1CCc1ccc(F)cc1	none
CCCCN(C(=O)CC1CCCC1)c1c(N)n(CCC)c(=O)[nH]c1=O	Sm TGR inh 0.56µM
